Inconclusive results are not listed. Active and inactive are the calls of the source. Unless noted, calls come from the whole dose curve; as a rule, active = well fitted curve in the direction sought with a large enough effect in the repeat runs; inconclusive = weak or mixed curves; inactive = no such curve, though single readings can be large; an effect the other way counts as inactive or inconclusive.
Assays:
[1] = qHTS assay to identify small molecule agonists of the vitamin D receptor (VDR) signaling pathway - cell viability counter screen (AID 743224); note: series mostly up to about 63 µM; % is set by controls: 0 for no effect and ±100 for the full control effect; nearly all actives have a fitted effect of over 50% in size
How it was run: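 VDR-bla cells, 4 h after plating, exposed to compounds for 16 h at 37C; viability then read in the same wells as CellTiter-Glo luminescence after 30 min at room temperature, following the bla FRET read.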

[2] = qHTS assay to identify small molecule antagonists of the vitamin D receptor (VDR) signaling pathway - cell viability counter screen (AID 743225); note: % is set by controls: 0 for no effect and ±100 for the full control effect; nearly all actives have a fitted effect of over 50% in size
How it was run: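 Compounds were pinned onto VDR-bla HEK 293T cells together with 1-alpha,25-dihydroxyvitamin D3 at 3 nM final. After 16 h at 37C and 5% CO2 plus the reporter readout, cell viability was measured by CellTiter-Glo luminescence (30 min, room temperature).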

[3] = qHTS assay to identify small molecule agonists of the NFkB signaling pathway - cell viability counter screen (AID 1159515; calls by dose curve; note: series mostly up to about 61 µM; % is set by controls: 0 for no effect and ±100 for the full control effect; nearly all actives have a fitted effect of over 55% in size)
How it was run: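 NFkB-bla ME-180 cells, 2,000/well, plated overnight at 37 C; compound added for 5 hr at 37 C. Viability read in the same wells as the bla reporter, by CellTiter-Glo luminescence after 30 min at room temperature.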

[4] = qHTS assay to identify small molecule agonists of the endoplasmic reticulum stress response signaling pathway (AID 1159516; active = well fitted activation curve with a large enough effect in the signal ratio in the repeat runs, not every such curve was filed as active; the % refers to the signal ratio; note: % is set by controls: 0 for no effect and ±100 for the full control effect)
How it was run: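 CellSensor ESRE-bla HeLa cells, 1,500 per well, plated overnight, then exposed to compounds for 5 hr at 37 C. Beta-lactamase reporter read with LiveBLAzer B/G FRET substrate after 2 hr at room temperature, 405 nm excitation, 460 and 530 nm emission.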

[5] = qHTS assay to identify small molecule agonists of the endoplasmic reticulum stress response signaling pathway - cell viability counter screen (AID 1159517; calls by dose curve;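 note: HeLa cells carrying an ER stress response element beta-lactamase reporter; series mostly up to about 61 µM; % is set by controls: 0 for no effect and ±100 for the full control effect; nearly all actives have a fitted effect of over 50% in size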)
How it was run: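 HeLa cells carrying an ESRE-driven beta-lactamase reporter receive compound for 5 hr at 37 C. Cell viability is then gauged with CellTiter-Glo by luminescence, 30 min at room temperature.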

[6] = qHTS assay to identify small molecule antagonists of the retinoid-related orphan receptor gamma (ROR-gamma) signaling pathway - cell viability counter screen (AID 1159520); note: nearly all actives have a fitted effect of over 50% in size; note: potency is the fitted concentration of half-maximal effect
How it was run: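 Cytotoxicity was read from cellular ATP (CellTiter-Glo luminescence) after 16 hr at 37 C with 1 uM doxycycline induction. The inducer was added 2 hr after compound transfer to Tet-on ROR gamma CHO cells.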

[7] = target: Nuclear receptor ROR-gamma (Homo sapiens) (UniProt P51449); assay: qHTS assay to identify small molecule antagonists of the retinoid-related orphan receptor gamma (ROR-gamma) signaling pathway (AID 1159521; note: nearly all actives have a fitted effect of over 50% in size; note: potency is the fitted concentration of half-maximal effect)
How it was run: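 Test compounds were applied to Tet-on RORγ CHO cells 2 h ahead of doxycycline hyclate (1 uM final). Luciferase reporter activity was quantified by luminescence after 16 h at 37 C and 5% CO2.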

[8] = qHTS assay to identify small molecule agonists of the AP-1 signaling pathway (AID 1159526; calls by dose curve; note: % is set by controls: 0 for no effect and ±100 for the full control effect)
[9] = qHTS assay to identify small molecule antagonists of the retinoid acid receptor (RAR) signaling pathway - cell viability counter screen (AID 1159551); note: nearly all actives have a fitted effect of over 35% in size; note: potency is the fitted concentration of half-maximal effect
How it was run: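 C3RL4 RARE-luciferase cells, 1,000/well, incubated overnight, then dosed with compound plus 1 uM retinol (final). After 6 hr at 37 C, viability read by CellTiter-Glo ATP luminescence following 30 min at room temperature.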

[10] = qHTS assay to identify small molecule agonists of the RXR signaling pathway - cell viability counter screen (AID 1159529); note: nearly all actives have a fitted effect of over 50% in size; note: potency is the fitted concentration of half-maximal effect
How it was run: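 Compounds dissolved in DMSO were pinned onto HEK 293T cells carrying a beta-lactamase reporter under RXR-alpha control and incubated 16 hr. Cytotoxicity was then quantified by CellTiter-Glo luminescence.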

[11] = qHTS assay to identify small molecule antagonists of the retinoic acid receptor (RAR) signaling pathway (AID 1159552)
How it was run: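 Test chemicals and DMSO controls were pin-transferred onto C3RL4 cells a day after seeding; retinol (1 uM final) followed at once. Luminescent reporter output was quantified after 6 hr of co-incubation and 30 min with detection reagent.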

[12] = qHTS assay to identify small molecule agonists of the retinoic acid receptor (RAR) signaling pathway (AID 1159553); note: % is set by controls: 0 for no effect and ±100 for the full control effect
How it was run: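 C3RL4 RARE-luciferase cells were seeded at 1,000/well and grown overnight at 37 C, then exposed to compounds for 6 hr at 37 C, 5% CO2. Luciferase reagent was added and luminescence was read after 30 min at room temperature.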

[13] = qHTS assay to identify small molecule agonists of the AP-1 signaling pathway - cell viability counter screen (AID 1159525; calls by dose curve; note: nearly all actives have a fitted effect of over 55% in size)
How it was run: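 Luminescent ATP readout (Cell Titer Glo, 30 min RT), normalised to DMSO and tetra n-octyl ammonium bromide controls. Cells were ME-180 AP-1-bla in 0.5% dialyzed FBS Opti-MEM, with a 5 h, 37 °C compound exposure.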

[14] = target: Retinoic acid receptor RXR-alpha (Homo sapiens) (UniProt P19793); assay: qHTS assay to identify small molecule agonists of the RXR signaling pathway (AID 1159527; calls by dose curve; note: % is set by controls: 0 for no effect and ±100 for the full control effect; nearly all actives have a fitted effect of over 35% in size)
How it was run: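 Using 9-cis retinoic acid as the reference agonist, chemicals were tested in HEK 293T cells […] for 16 hr; substrate loading lasted 2 hr at room temperature.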

[15] = qHTS assay to identify small molecule antagonists of the estrogen related receptor (ERR) signaling pathway - cell viability counter screen (AID 1224818); note: series mostly up to about 46 µM; % is set by controls: 0 for no effect and ±100 for the full control effect
How it was run: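 ERR cells, 2,000 per well, compound added after 6 h and incubated 17.5 h at 37 C. Viability read by CellTiter-Fluor fluorescence after a further 30 min at 37 C.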

[16] = qHTS assay to identify small molecule antagonists of the estrogen related receptor (ERR) signaling pathway (AID 1224819)
How it was run: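 ERR reporter cell line (NTP) plated at 2,000 cells/well, settled 6 h at 37C/5% CO2, then exposed to LOPAC compounds for 18 h at 37C. One-Glo luciferase luminescence read after 30 min at room temperature.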

[17] = qHTS assay to identify small molecule agonists of the estrogen related receptor (ERR) signaling pathway (AID 1224820); note: % is set by controls: 0 for no effect and ±100 for the full control effect
How it was run: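 ERR reporter cell line (from NTP), 2,000 cells/well, incubated 6 h before compound addition, then 18 h at 37 C. Luminescence measured 30 min after One-Glo reagent at room temperature.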

[18] = tested on: estrogen-related receptor alpha (ERRalpha) with PGC-1alpha coactivator, human; assay: qHTS assay to identify small molecule antagonists of the estrogen related receptor signaling pathway with the pleiotropic PPARgamma coactivator (PGC) (AID 1224821; calls by dose curve)
How it was run: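 PGC/ERR reporter cell line, plated 6 h before compound addition, then exposed 18 h at 37 °C. Luciferase activity read by luminescence 30 min after One-Glo addition; decrease indicates antagonism.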

[19] = qHTS assay to identify small molecule antagonists of the estrogen related receptor signaling pathway with the pleiotropic PPARgamma coactivator (PGC) cell viability counter screen (AID 1224822)
How it was run: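 PGC/ERR cells rested 6 h, then compound-treated 17.5 h at 37 C. CellTiter-Fluor added for 30 min at 37 C, viability measured by fluorescence intensity.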

[20] = qHTS assay to identify small molecule agonists of the estrogen related receptor signaling pathway with the pleiotropic PPARgamma coactivator (PGC) (AID 1224823); note: % is set by controls: 0 for no effect and ±100 for the full control effect
How it was run: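 PGC/ERR reporter cells seeded 6 h, then exposed to compounds (23 nL in DMSO) for 18 h at 37 C. One-Glo luciferase luminescence read after 30 min at room temperature.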

Sequence of Retinoic acid receptor RXR-alpha (Homo sapiens) (P19793 whole entry, looked up): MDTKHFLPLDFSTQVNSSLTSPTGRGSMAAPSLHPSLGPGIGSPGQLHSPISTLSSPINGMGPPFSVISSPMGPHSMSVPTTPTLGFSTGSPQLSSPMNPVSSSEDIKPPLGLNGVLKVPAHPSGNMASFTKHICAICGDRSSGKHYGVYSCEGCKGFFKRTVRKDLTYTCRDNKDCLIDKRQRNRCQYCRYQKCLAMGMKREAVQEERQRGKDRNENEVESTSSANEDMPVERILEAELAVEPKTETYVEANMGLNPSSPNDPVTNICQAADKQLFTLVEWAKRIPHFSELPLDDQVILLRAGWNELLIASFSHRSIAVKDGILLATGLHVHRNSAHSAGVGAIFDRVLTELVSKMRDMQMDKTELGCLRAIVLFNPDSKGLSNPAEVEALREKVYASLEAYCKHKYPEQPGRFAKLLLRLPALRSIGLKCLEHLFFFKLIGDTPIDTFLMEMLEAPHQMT

CN(C)c1ccc(C(c2ccccc2)c2ccc(N(C)C)cc2)cc1
active: Potency [7] 27.3 µM
inactive: Potency [1] | Potency [2] | Potency [3] | Potency [4] | Potency [5] | Potency [6] | Potency [8] | Potency [9]

c1ccc(CNCCNCc2ccccc2)cc1
inactive: Potency [1] | Potency [2] | Potency [3] | Potency [4] | Potency [5] | Potency [6] | Potency [7] | Potency [8] | Potency [10] | Potency [9] | Potency [11] | Potency [12]

O=C1CCCCCCCCCCCC(=O)OCCO1
inactive: Potency [1] | Potency [3] | Potency [4] | Potency [5] | Potency [6] | Potency [7] | Potency [13] | Potency [9]

COc1cc2c(cc1OC)C(C(C(=O)N(CCc1ccc(OC)c(OC)c1OC)CCc1ccc(OC)c(OC)c1OC)c1ccccc1)=NCC2 (centres undefined)
inactive: Potency [1] | Potency [2] | Potency [3] | Potency [4] | Potency [5] | Potency [6] | Potency [7] | Potency [8] | Potency [14] | Potency [10] | Potency [9] | Potency [11] | Potency [12]

NC(N)=NCCC[C@H](N)C(=O)O
inactive: activity change, negative = cytotoxicity [1] -0.114% [at 5.95 µM] | viability change, negative = cytotoxic [2] -1.77% [at 6.95 µM] | activity, negative = cytotoxic [3] 7.11% [at 6.95 µM] | activation [4] 0.874% [at 6.95 µM] | activity change, negative = cytotoxicity [5] -7.79% [at 6.95 µM] | activity, negative = cytotoxicity [6] 0.0529% [at 8.39 µM] | activity change, negative = inhibition [7] -5.21% [at 8.39 µM] | activation [8] 2.4% [at 6.97 µM] | activation [14] 7.8% [at 6.98 µM] | activity change, negative = cytotoxicity [10] 6.89% [at 6.97 µM] | activity change, negative = cytotoxicity [9] -0.0145% [at 8.39 µM] | activity, negative = inhibition [11] 5.45% [at 8.39 µM] | activation [12] 0.0873% [at 8.36 µM] | outcome [15] | Potency [16] | outcome [17] | Potency [18] | outcome [19] | outcome [20]

C=C1C(=C/C=C2\CCC[C@]3(C)[C@@H]([C@H](C)/C=C/[C@@H](O)C4CC4)CC[C@@H]23)C[C@@H](O)C[C@@H]1O
inactive: Potency [1] | Potency [3] | Potency [4] | Potency [5] | Potency [6] | Potency [9] | Potency [11]
active: Potency [7] 13.3 µM | Potency [10] 23.9 µM

Cc1oc2c(NC(=O)c3c(Cl)cccc3Cl)cccc2c1C(C)(C)O
inactive: Potency [3] | Potency [4] | Potency [5] | Potency [6] | Potency [8] | Potency [9] | Potency [11] | Potency [12]
active: Potency [7] 27.3 µM

Cc1[nH]c(C)c(Cl)c(=O)c1Cl
inactive: Potency [1] | Potency [2] | Potency [3] | Potency [4] | Potency [5] | activity, negative = cytotoxicity [6] 3.57% [at 19 µM] | activity change, negative = inhibition [7] -2.21% [at 19 µM] | activation [8] -0.748% [at 15.8 µM] | activation [14] 5.66% [at 15.8 µM] | activity change, negative = cytotoxicity [10] 7.97% [at 15.8 µM] | activity change, negative = cytotoxicity [9] -2.2% [at 19 µM] | activity, negative = inhibition [11] 3.44% [at 19 µM] | Potency [12]

CCN(CC)c1ccc2c(-c3ccccc3C(=O)O)c3ccc(=[N+](CC)CC)cc-3oc2c1
inactive: Potency [2] | Potency [3] | Potency [4] | Potency [5] | Potency [7] | Potency [13]
active: Potency [6] 19.3 µM | Potency [9] 19.3 µM

O=C(O)C1(C(=O)O)CCC1.[NH2-].[NH2-].[Pt+2]
inactive: Potency [1] | Potency [2] | Potency [3] | Potency [4] | Potency [5] | Potency [6] | Potency [7] | Potency [8] | Potency [14] | Potency [10] | Potency [9] | Potency [12]

COc1ccc(C(=O)Nc2nc3ccccc3c(NCc3ccccc3)c2C#N)cc1
inactive: Potency [1] | Potency [2] | Potency [3] | Potency [4] | Potency [5] | Potency [6] | Potency [7] | Potency [13] | Potency [9]

CCCCC(CC)CN1C(=O)C2C3C=CC(C3)C2C1=O (centres undefined)
inactive: Potency [3] | Potency [4] | Potency [5] | Potency [6] | Potency [7] | Potency [10] | Potency [9]

C1CCCNCCC1
inactive: Potency [1] | Potency [2] | Potency [3] | Potency [4] | Potency [5] | Potency [6] | Potency [7] | Potency [8] | Potency [14] | Potency [10] | Potency [9]

COc1ccc(C(=O)N2CCN(CC(=O)N3CCOCC3)CC2)cc1
inactive: Potency [1] | Potency [2] | Potency [3] | Potency [4] | Potency [5] | Potency [6] | Potency [7] | Potency [8] | Potency [10] | Potency [9]

O=C(CS)Nc1ccccc1
inactive: Potency [1] | Potency [2] | Potency [3] | Potency [4] | Potency [5] | Potency [6] | Potency [7] | Potency [8] | Potency [10] | Potency [9]

C/C=C(/C(=C/C)c1ccc(OC(C)=O)cc1)c1ccc(OC(C)=O)cc1
inactive: Potency [2] | Potency [3] | Potency [4] | Potency [5] | Potency [6] | Potency [7] | Potency [10] | Potency [9] | Potency [12]

O=C1OC(=O)C2C3C=CC(C3)C12 (centres undefined)
inactive: Potency [1] | Potency [2] | Potency [3] | Potency [4] | Potency [5] | Potency [6] | Potency [7] | Potency [8] | Potency [14] | Potency [10] | Potency [9] | Potency [11] | Potency [12]

Nc1ccc(S(=O)(=O)Nc2ccccc2)cc1
inactive: Potency [1] | Potency [2] | Potency [3] | Potency [4] | Potency [5] | Potency [6] | Potency [7] | Potency [8] | Potency [14] | Potency [10] | Potency [9] | Potency [11] | Potency [12]

Reference: PubChem BioAssay (Tox21)
